From PubChem BioAssay (NCATS)
Values joined by “and” are separate entries in the source; they are usually repeats but may differ in a detail not shown here. Equal values may be shown once. Inconclusive results are not listed. Active and inactive are the calls of the source. Calls follow the shape of the dose curve; as a rule, active = well fitted curve in the direction sought with a large enough effect; inconclusive = small, poorly fitted or top-dose-only effect, or another doubt; inactive = no such curve, though single readings can be large; an effect the other way counts as inactive or inconclusive.

Key:
Furin (Homo sapiens) = Furin (Homo sapiens) (UniProt P09958); assay: Furin counterscreen qHTS for Zika virus inhibitors (AID 1347149); also: nearly all actives have a fitted effect of over 70% in size; also: potency is read from the fitted curve at half-maximal effect
Sequence of Furin (Homo sapiens) (P09958 whole entry, looked up): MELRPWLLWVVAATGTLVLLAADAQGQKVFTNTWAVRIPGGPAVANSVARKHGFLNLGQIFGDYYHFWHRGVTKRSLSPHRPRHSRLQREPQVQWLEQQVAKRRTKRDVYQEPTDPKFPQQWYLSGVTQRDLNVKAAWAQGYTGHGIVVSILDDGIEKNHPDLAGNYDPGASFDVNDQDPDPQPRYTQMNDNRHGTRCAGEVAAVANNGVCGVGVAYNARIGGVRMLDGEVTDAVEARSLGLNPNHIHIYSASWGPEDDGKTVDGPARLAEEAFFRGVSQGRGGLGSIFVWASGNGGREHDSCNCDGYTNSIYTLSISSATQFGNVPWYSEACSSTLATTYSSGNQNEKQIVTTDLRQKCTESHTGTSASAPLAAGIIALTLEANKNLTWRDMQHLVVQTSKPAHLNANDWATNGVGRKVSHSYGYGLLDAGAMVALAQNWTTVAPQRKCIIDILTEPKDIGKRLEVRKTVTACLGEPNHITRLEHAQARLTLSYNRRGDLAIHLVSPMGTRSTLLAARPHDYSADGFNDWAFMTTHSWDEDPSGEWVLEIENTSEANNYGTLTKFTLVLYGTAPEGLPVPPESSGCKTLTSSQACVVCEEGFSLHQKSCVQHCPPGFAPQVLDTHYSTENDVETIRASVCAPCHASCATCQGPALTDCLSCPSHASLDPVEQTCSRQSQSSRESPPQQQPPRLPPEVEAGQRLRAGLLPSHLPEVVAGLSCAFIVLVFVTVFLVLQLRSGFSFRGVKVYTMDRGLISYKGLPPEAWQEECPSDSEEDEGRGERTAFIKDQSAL
Procedure, shortened: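 Counterscreen measures cleavage of 2 microM BOC-RVRR-AMC, below its ~15 microM Km, by 5 nM full-length human furin at pH 7.0 after a 15-min compound preincubation. Inhibition derives from the 15-min fluorescence increase at 37C.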

[1] = system: Zika virus NS2B-NS3 protease (linked construct); assay: Confirmatory screen NINDS AMC qHTS for Zika virus inhibitors (AID 1347152); conditions: Purified linked NS2B-NS3, AMC substrate fluorescence; also: potency is read from the fitted curve at half-maximal effect; nearly all actives have a fitted effect of over 70% in size
Procedure, shortened: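 In this dose-response qHTS, AMC release from 10 microM Bz-Nle-KRR-AMC by 1 nM linked protease is measured over 15 minutes (about 20% conversion) at pH 8.0. Percent inhibition is fitted to a 4-parameter Hill curve.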

[2] = system: Zika virus NS2B-NS3 protease; assay: Primary screen GU AMC qHTS for Zika virus inhibitors (AID 1347154); also: nearly all actives have a fitted effect of over 70% in size; also: potency is read from the fitted curve at half-maximal effect
Procedure, shortened: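 Unlinked Zika NS2B hydrophilic domain/NS3 protease domain noncovalent complex (25 nM final) in 10 mM Tris-HCl pH 8.0, 0.01% Tween 20, with AMC peptide substrate. Fluorescence (ex 340, em 450 nm) change over 15 min, room temperature; percent inhibition fitted to 4-parameter Hill equation.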

[3] = ZIKV-mCherry secondary qHTS for Zika virus inhibitors (AID 1347158); also: top concentration of the series differs between compounds
Procedure, shortened: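 Read-out is percent infection: mCherry-positive Vero cells (nuclear-proximal intensity >450 RFU, 3 SD above negative controls) counted by high-content imaging of Hoechst-stained, PFA-fixed wells after 48-72 h with ZIKV-mCherry at MOI 1 and compound.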

[4] = Confirmatory screen NINDS Rhodamine qHTS for Zika virus inhibitors (AID 1347161); also: potency is read from the fitted curve at half-maximal effect; nearly all actives have a fitted effect of over 60% in size
Procedure, shortened: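 qHTS dose-response: 25 nM linked protease, pH 8.0 Tris/Tween buffer, cpd titration, 15 min RT preinc, 1.5 microM Rhod110 peptide, 15 min reaction (~15% conversion), Ex480/Em540; 4-parameter Hill fit.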

[5] = system: Zika virus NS2B-NS3 protease (unlinked complex); assay: Confirmatory screen GU AMC qHTS for Zika virus inhibitors (AID 1347153); conditions: Recombinant NS2B-NS3 protease, AMC substrate fluorescence;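 also: enzyme at 25 nM with substrate at 10 µM below its Km of 18.3 µM; potency is read from the fitted curve at half-maximal effect; nearly all actives have a fitted effect of over 70% in size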
Procedure, shortened: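 Noncovalent NS2B hydrophilic domain/NS3 protease complex (25 nM) in 10 mM Tris-HCl pH 8.0, 0.01% Tween 20 was preincubated 15 min at room temperature with compounds. Then 10 µM AMC substrate (Km 18.3 µM) was added; fluorescence was read over 15 min and fitted to a 4-parameter Hill equation.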

[6] = qHTS of pediatric cancer cell lines to identify multiple opportunities for drug repurposing: Confirmatory screen for control Hh wild type fibroblast cells (AID 1347121); also: nearly all actives have a fitted effect of over 70% in size
Procedure, shortened: (§1)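 Cells (500-1,000/well) in growth media were settled 5 h at 37 degrees C, then given compounds for 48 h. Viability was read as CellTiter-Glo luminescence. Primary runs used MIPE at 11 points (0.78 nM-46 µM) and NPC at 8 points (0.59 nM-46 µM); follow-ups used 11 points.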

[7] = qHTS of pediatric cancer cell lines to identify multiple opportunities for drug repurposing: Confirmatory screen for Rh41 cells (AID 1347123);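 also: 48 h compound exposure; nearly all actives have a fitted effect of over 60% in size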; also: potency is read from the fitted curve at half-maximal effect
Procedure, shortened: as §1

[8] = qHTS of pediatric cancer cell lines to identify multiple opportunities for drug repurposing: Confirmatory screen for RD cells (AID 1347124);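 also: cells exposed to compound for 48 h before viability readout; nearly all actives have a fitted effect of over 65% in size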
Procedure, shortened: as §1

[9] = qHTS of pediatric cancer cell lines to identify multiple opportunities for drug repurposing: Confirmatory screen for Rh18 cells (AID 1347125); also: nearly all actives have a fitted effect of over 55% in size
Procedure, shortened: as §1

[10] = qHTS of pediatric cancer cell lines to identify multiple opportunities for drug repurposing: Confirmatory screen for Rh30 cells (AID 1347126); also: nearly all actives have a fitted effect of over 55% in size; also: potency is read from the fitted curve at half-maximal effect
Procedure, shortened: as §1

[11] = qHTS of pediatric cancer cell lines to identify multiple opportunities for drug repurposing: Confirmatory screen for Saos-2 cells (AID 1347127); also: nearly all actives have a fitted effect of over 60% in size; also: potency is read from the fitted curve at half-maximal effect
Procedure, shortened: as §1

[12] = qHTS of pediatric cancer cell lines to identify multiple opportunities for drug repurposing: Confirmatory screen for OHS-50 cells (AID 1347128);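 also: compound exposure lasted 48 h at 37 degrees C; nearly all actives have a fitted effect of over 55% in size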; also: potency is read from the fitted curve at half-maximal effect
Procedure, shortened: as §1

[13] = qHTS of pediatric cancer cell lines to identify multiple opportunities for drug repurposing: Confirmatory screen for SK-N-SH cells (AID 1347129);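 also: cells exposed to compound for 48 h before viability read; nearly all actives have a fitted effect of over 60% in size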; also: potency is read from the fitted curve at half-maximal effect
Procedure, shortened: as §1

[14] = qHTS of pediatric cancer cell lines to identify multiple opportunities for drug repurposing: Confirmatory screen for U-2 OS cells (AID 1347122); also: nearly all actives have a fitted effect of over 65% in size; also: potency is read from the fitted curve at half-maximal effect
Procedure, shortened: as §1

[15] = system: Zika virus NS2B-NS3 protease (unlinked); assay: Optimization of GU AMC qHTS for Zika virus inhibitors: Unlinked NS2B-NS3 protease assay (AID 1347151); also: series mostly up to about 52 µM; nearly all actives have a fitted effect of over 80% in size
Procedure, shortened: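 Percent inhibition is derived from the 15-min change in AMC fluorescence, normalized against no-inhibitor and no-enzyme controls, then fitted to a 4-parameter Hill curve. Aprotinin was the intraplate control.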

Measured: Potency

CCC(CC)(CC(=O)Nc1cccc(/C=C/c2nc(C3CCC3)cs2)c1)C(=O)O
active: Furin (Homo sapiens) 21.5 µM | [1] 24.1 µM | [4] 22.1 µM
inactive: [2] | [3]

CC(=O)NCCCCCC(=O)O
inactive: [2]

C=C1c2cccc(O)c2C(O)=C2C(=O)[C@]3(O)C(O)=C(C(N)=O)C(=O)[C@@H](N(C)C)[C@@H]3[C@@H](O)[C@H]12
active: Furin (Homo sapiens) 8.55 µM | [5] 19.2 µM | [2] 3.98 µM and 2.99 µM
inactive: [3]

COc1ccc(C(=O)c2ccccc2)c(O)c1
inactive: [6] | [7] | [8] | [9] | [10] | [11] | [12] | [13] | [2]

NC(=O)n1c(O)c(C(=O)c2cccs2)c2cc(Cl)ccc21
inactive: [2]

O=C(Oc1cccc2cccnc12)c1ccccc1
active: [7] 8.27 µM
inactive: [6] | [14] | [8] | [10] | [13]

CC1CCc2c(N3CCC(O)CC3)c(F)cc3c(=O)c(C(=O)O)cn1c23 (stereo not given)
inactive: [6] | [14] | [8] | [10] | [13]
active: [7] 18.5 µM

C[C@H]1O[C@@H](O[C@H]2CC[C@@]3(C)[C@H](CC[C@@H]4[C@@H]3C[C@@H](O)[C@]3(C)[C@@H](C5=CC(=O)OC5)CC[C@]43O)C2)C[C@H](O)[C@@H]1O[C@H]1C[C@H](O)[C@H](O[C@H]2C[C@H](O)[C@H](O[C@@H]3O[C@H](CO)[C@@H](O)[C@H](O)[C@H]3O)[C@@H](C)O2)[C@@H](C)O1
inactive: Furin (Homo sapiens) | [15]
active: [14] 0.293 µM | [7] 0.147 µM | [10] 0.414 µM | [11] 0.928 µM | [12] 0.293 µM | [13] 0.332 µM
